# Reference: PubChem BioAssay
# For some assays here: Potency and affinity values are given separately. Calls of active or inactive are those of the source. Where a call stands in place of a potency, no number is given. Unless noted, how the calls were made is not given here.
# Legend:
# [1] = antimalarial activity against Dd2 strain (AID 2302;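 active means growth inhibition above 50% at the single 2 µM test dose, taken to imply half-maximal potency below 2 µM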); settings: P. falciparum Dd2 in RBCs, LDH growth readout, 72 h; at 2 µM; active compounds read high
# [2] = human hepatoma cell viability loss – ATP luminescence, cytotoxicity control for P. falciparum antimalarial project, primary screen (AID 2303;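 active means inhibition above 50%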); settings: HepG2 viability, 24-48 h, at 10 µM, active compounds read high
# [3] = target: L-lactate dehydrogenase (Plasmodium falciparum (isolate CDC / Honduras)) (UniProt Q27743); assay: PfLDH activity inhibition – cell lysate, 3D7 strain, counter-screen for P. falciparum growth inhibition project (AID 2304); settings: P. falciparum 3D7 crude extract, LDH APAD/NBT absorbance; at 2 µM; active compounds read high
# [4] = inhibition of 3D7 malaria parasite growth – strain 3D7 (AID 2306); settings: P. falciparum 3D7 erythrocytic growth, LDH absorbance, 72 h; at 2 µM; active compounds read high
# [5] = target: Calcium-dependent protein kinase 1 (Plasmodium falciparum (isolate 3D7)) (UniProt P62344); assay: PfCDPK1 kinase inhibitors, biochemical, TCAMS library (AID 1159585; cut-off not given, nearly all actives have IC50 up to about 0.98 µM;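 further: inhibitors leave more ATP so luminescence rises with inhibition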); settings: recombinant PfCDPK1, Kinase-Glo ATP depletion luminescence
# [6] = target: Plasmodium falciparum protein kinase 6 (PK6, PF3D7_1337100) (UniProt Q8IDW1); assay: PfPK6 kinase inhibitors, biochemical, TCAMS library (AID 1159586); settings: recombinant PfPK6, Kinase-Glo ATP depletion luminescence
# [7] = target: Protein kinase 7 (PK7), Plasmodium falciparum 3D7 (PF3D7_0213400) (UniProt Q7YTF7); assay: inhibition of Plasmodium PK7 catalytic activity – biochemical, TCAMS antimalarial set, Kinase-Glo luminescence (AID 1159587); settings: recombinant PfPK7, Kinase-Glo ATP depletion luminescence
# [8] = target: Calcium-dependent protein kinase 4 (Plasmodium falciparum (isolate 3D7)) (UniProt Q8IBS5); assay: PfCDPK4 kinase inhibitors, biochemical, TCAMS library (AID 1159588; cut-off not given, nearly all actives have IC50 up to about 0.91 µM); settings: recombinant PfCDPK4, Kinase-Glo ATP depletion luminescence
# Chain of Calcium-dependent protein kinase 4 (Plasmodium falciparum (isolate 3D7)) (Q8IBS5 whole entry, looked up): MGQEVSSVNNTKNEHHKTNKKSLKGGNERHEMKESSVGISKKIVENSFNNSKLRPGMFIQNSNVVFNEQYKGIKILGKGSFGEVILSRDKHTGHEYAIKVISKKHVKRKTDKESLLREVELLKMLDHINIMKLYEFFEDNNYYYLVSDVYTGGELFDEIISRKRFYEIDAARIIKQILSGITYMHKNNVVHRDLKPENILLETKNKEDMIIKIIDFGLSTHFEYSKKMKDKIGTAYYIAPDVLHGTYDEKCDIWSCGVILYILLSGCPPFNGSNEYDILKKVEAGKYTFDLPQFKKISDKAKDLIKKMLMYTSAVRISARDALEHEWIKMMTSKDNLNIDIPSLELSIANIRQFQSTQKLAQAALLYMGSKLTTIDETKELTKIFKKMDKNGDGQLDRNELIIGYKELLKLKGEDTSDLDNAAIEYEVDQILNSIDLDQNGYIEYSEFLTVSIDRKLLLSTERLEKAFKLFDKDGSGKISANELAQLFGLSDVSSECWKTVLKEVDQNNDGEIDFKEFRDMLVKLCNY
# Chain of L-lactate dehydrogenase (Plasmodium falciparum (isolate CDC / Honduras)) (Q27743 whole entry, looked up): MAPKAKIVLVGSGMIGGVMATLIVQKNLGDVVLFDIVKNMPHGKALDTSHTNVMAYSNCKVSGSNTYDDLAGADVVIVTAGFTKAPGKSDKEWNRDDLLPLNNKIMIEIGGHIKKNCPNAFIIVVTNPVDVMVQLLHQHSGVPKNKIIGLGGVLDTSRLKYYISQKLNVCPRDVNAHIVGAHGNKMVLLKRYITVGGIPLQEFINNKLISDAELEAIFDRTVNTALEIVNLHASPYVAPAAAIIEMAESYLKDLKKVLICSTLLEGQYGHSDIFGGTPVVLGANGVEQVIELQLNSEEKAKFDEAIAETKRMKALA
# Chain of Calcium-dependent protein kinase 1 (Plasmodium falciparum (isolate 3D7)) (P62344 whole entry, looked up): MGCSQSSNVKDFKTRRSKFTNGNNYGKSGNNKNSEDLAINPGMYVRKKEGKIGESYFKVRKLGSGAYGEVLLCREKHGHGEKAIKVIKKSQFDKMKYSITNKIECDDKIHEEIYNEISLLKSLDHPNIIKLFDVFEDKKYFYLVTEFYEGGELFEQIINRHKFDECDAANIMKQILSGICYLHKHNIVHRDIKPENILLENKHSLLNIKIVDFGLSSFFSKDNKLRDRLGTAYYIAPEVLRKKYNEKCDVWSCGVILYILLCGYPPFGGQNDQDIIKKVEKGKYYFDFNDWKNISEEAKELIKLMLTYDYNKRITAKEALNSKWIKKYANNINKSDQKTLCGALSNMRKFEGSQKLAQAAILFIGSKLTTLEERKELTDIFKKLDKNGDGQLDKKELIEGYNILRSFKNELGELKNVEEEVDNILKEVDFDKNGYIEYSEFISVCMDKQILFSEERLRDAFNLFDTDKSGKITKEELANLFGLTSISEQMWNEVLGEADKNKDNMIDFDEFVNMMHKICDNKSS
# Chain of Protein kinase 7 (PK7), Plasmodium falciparum 3D7 (PF3D7_0213400) (Q7YTF7 1-343): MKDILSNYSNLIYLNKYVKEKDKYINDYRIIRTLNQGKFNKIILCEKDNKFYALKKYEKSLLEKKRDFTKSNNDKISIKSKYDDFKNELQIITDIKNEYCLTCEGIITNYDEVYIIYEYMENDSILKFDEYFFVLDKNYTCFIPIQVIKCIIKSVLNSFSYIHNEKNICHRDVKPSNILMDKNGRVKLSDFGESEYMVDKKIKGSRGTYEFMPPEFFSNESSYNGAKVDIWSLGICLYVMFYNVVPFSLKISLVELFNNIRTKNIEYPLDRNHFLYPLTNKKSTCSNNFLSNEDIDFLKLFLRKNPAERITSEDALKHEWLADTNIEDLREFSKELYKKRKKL
# Chain of Plasmodium falciparum protein kinase 6 (PK6, PF3D7_1337100) (Q8IDW1 1-305): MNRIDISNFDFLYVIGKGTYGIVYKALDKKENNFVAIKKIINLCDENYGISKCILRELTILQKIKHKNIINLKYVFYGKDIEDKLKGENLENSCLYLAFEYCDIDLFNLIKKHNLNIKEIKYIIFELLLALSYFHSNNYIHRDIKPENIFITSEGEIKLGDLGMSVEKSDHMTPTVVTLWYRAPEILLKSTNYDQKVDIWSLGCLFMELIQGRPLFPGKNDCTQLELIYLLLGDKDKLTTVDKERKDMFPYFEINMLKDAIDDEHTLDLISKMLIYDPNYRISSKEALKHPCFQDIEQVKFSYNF
Structure (SMILES),growth inhibition [1],inhibition [2],inhibition [3],growth inhibition [4],outcome [5],outcome [6],outcome [7],outcome [8]
COc1ccc2c(NN=Cc3c(OC)ccc4ccccc34)cc(C)nc2c1,85% (active),7% (inactive),2% (inactive),102% (active),inactive,inactive,inactive,inactive
CNc1ccc(CNCc2cccc(-c3ccc(-c4nc5c(C)cccc5[nH]4)s3)c2)cc1,88% (active),23% (inactive),-2% (inactive),101% (active),inactive,inactive,inactive,inactive
CCCN1CCN(CC(O)CNC(=O)Nc2ccc(Cl)cc2)CC1 (configuration not stated),100% (active),6% (inactive),-3% (inactive),100% (active),inactive,inactive,inactive,inactive
COc1cccc2cc(C(=O)N[C@@H](CC(C)C)C(=O)N[C@H](/C=N/NC(=O)OC(C)(C)C)CC(C)C)oc12,57% (active),8% (inactive),-2% (inactive),88% (active),inactive,inactive,inactive,inactive
Cc1cc(F)ccc1-c1nc(N(C)CCN(C)C(=O)N(C)c2ccccc2)nc2c1ccc(=O)n2-c1c(F)cccc1F,77% (active),-1% (inactive),2% (inactive),87% (active),inactive,inactive,inactive,inactive
N#Cc1cccc(Nc2nccc(NCC(O)c3cccc(C(F)(F)F)c3)n2)c1 (configuration not stated),84% (active),4% (inactive),-3% (inactive),99% (active),inactive,inactive,inactive,inactive
Cc1cccc2[nH]c(-c3cccc(-c4ccc(CN5CCC(C(N)=O)CC5)cc4)c3)nc12,9% (inactive),-1% (inactive),4% (inactive),89% (active),inactive,inactive,inactive,inactive
CC(C)NCc1ccc(-c2cccc(-c3nc4ccc(C(F)(F)F)cc4[nH]3)c2)cc1,100% (active),21% (inactive),-5% (inactive),101% (active),inactive,inactive,inactive,inactive
CCOC(=O)c1ccc(NC(=O)Nc2cccc(-c3cccc(-c4nc5ccc(F)cc5[nH]4)c3)c2)cc1,100% (active),85% (active),6% (inactive),101% (active),inactive,inactive,inactive,inactive
Cc1nn(-c2ccccc2)c2c1C(c1ccc(C(C)C)cc1)N1C(=N2)N(Cc2ccccc2)c2ccccc21 (configuration not stated),37% (inactive),7% (inactive),-7% (inactive),95% (active),inactive,inactive,inactive,inactive
COc1cc(NC(=O)c2nn(CCCN3CCC(N4CCCC4)CC3)cc2-c2ccc(Cl)c(Cl)c2)cc(OC)c1OC,100% (active),76% (active),-5% (inactive),103% (active),inactive,inactive,inactive,inactive
CC(=O)c1cc(N2CCCC2)ccc1N,97% (active),1% (inactive),-2% (inactive),97% (active),inactive,inactive,inactive,inactive
O=C(/C=C/c1ccc(Cl)c(Cl)c1)NCCCCCN1CCCN(C(=O)Nc2ccc(C(F)(F)F)cc2)CC1,7% (inactive),31% (inactive),3% (inactive),102% (active),inactive,inactive,inactive,inactive
CCOc1ccccc1C(=O)Nc1cccc(-c2nc3ncccn3c2C)c1,88% (active),0% (inactive),-6% (inactive),92% (active),inactive,inactive,inactive,inactive
O=C(Nc1ccc(CN2CCOCC2)cc1)c1ccc(-c2ccc(Br)cc2)o1,-4% (inactive),3% (inactive),-2% (inactive),92% (active),inactive,inactive,inactive,inactive
COc1ccccc1NC(=O)Nc1cccc(-c2ccc(-c3nc4c(C)cccc4[nH]3)s2)c1,46% (inactive),19% (inactive),3% (inactive),100% (active),inactive,inactive,inactive,inactive
O=c1cc(NCCCNC2CCCc3c2cc(Cl)c(Cl)c3Cl)[nH]c2ccccc12 (configuration not stated),64% (active),6% (inactive),-10% (inactive),100% (active),inactive,inactive,inactive,inactive
CCc1cc2c(Sc3nc4ccccc4[nH]3)ncnc2s1,98% (active),6% (inactive),2% (inactive),97% (active),inactive,inactive,inactive,inactive
CCc1c(CCNCC/C=C/CCNCCc2ccc(OC)c(OC)c2CC)ccc(OC)c1OC,7% (inactive),41% (inactive),3% (inactive),100% (active),inactive,inactive,inactive,inactive
Cc1ccc(NC(=O)c2ccc(Cl)cc2)cc1-c1ccc(C(=O)Nc2ccncc2)cc1,5% (inactive),36% (inactive),3% (inactive),98% (active),inactive,inactive,inactive,inactive

Structure (SMILES),growth inhibition [1],inhibition [2],inhibition [3],growth inhibition [4],outcome [5],outcome [6],outcome [7],outcome [8]
Cc1cccc(-c2cccc(CNc3nc(NCCc4ccc(O)cc4)nc(N4CCNCC4)n3)c2)c1,-3% (inactive),50% (active),0% (inactive),84% (active),inactive,inactive,inactive,inactive
OC(CNCc1cccc(Oc2ccc(Cl)cc2)c1)c1cccc(C(F)(F)F)c1 (configuration not stated),78% (active),-1% (inactive),3% (inactive),94% (active),inactive,inactive,inactive,inactive
O=C(Nc1cccc(-c2cccc(-c3nc4ccccc4[nH]3)c2)c1)c1csnn1,27% (inactive),31% (inactive),5% (inactive),90% (active),inactive,inactive,inactive,inactive
Cn1cncc1C(=O)Nc1ccc(-c2ccc(-c3nc4ccc(C(F)(F)F)cc4[nH]3)cc2)cc1,33% (inactive),24% (inactive),5% (inactive),102% (active),inactive,inactive,inactive,inactive
Cc1cccc(CN2CCC(CNC(=O)c3cc4c(-c5ccccc5F)nn(C)c4s3)CC2)c1,15% (inactive),18% (inactive),-4% (inactive),85% (active),inactive,inactive,inactive,inactive
COc1ccc2ncc(F)c(CCN3CC[C@H](NCc4cc(C#N)c5c(c4)OCCO5)[C@H](O)C3)c2c1,47% (inactive),51% (active),2% (inactive),96% (active),inactive,inactive,inactive,inactive
O=C(c1ccco1)N1CCN(c2ccc([N+](=O)[O-])c(NC3CC3)c2)CC1,99% (active),-8% (inactive),0% (inactive),101% (active),inactive,inactive,inactive,inactive
CCc1ccc(C2CCN(CCCCNC(=O)c3ccc(-c4ccc(C#N)cc4)cc3)CC2)c(OCCO)c1,61% (active),24% (inactive),-4% (inactive),94% (active),inactive,inactive,inactive,inactive
CCc1cc(Br)c2c(c1)C(NCCCNc1cc(=O)c3ccccc3[nH]1)CCN2 (configuration not stated),20% (inactive),13% (inactive),-1% (inactive),94% (active),inactive,inactive,inactive,inactive
O=C(/C=C/c1ccc(Cl)c(Cl)c1)NCCCCCN1CCC(C(=O)Nc2ccc(Cl)cc2)CC1,-1% (inactive),42% (inactive),8% (inactive),100% (active),inactive,inactive,inactive,inactive
Cc1cccc2[nH]c(-c3ccc(-c4ccc(NC(=O)Nc5ccc(Cl)cc5)cc4)cc3)nc12,100% (active),52% (active),-5% (inactive),101% (active),inactive,inactive,inactive,inactive
NC1=NC2(CCCCC2)N(OCCCCCCc2ccccc2)C(N)=N1,69% (active),73% (active),-2% (inactive),100% (active),inactive,inactive,inactive,inactive
CN(C)Cc1ccc(-c2cc3c(Nc4ccc(OCc5cccc(F)c5)c(Cl)c4)ncnc3s2)[nH]1,84% (active),8% (inactive),-1% (inactive),100% (active),inactive,inactive,inactive,inactive
CCNc1cc(C(=O)N[C@@H](Cc2ccccc2)[C@H](O)CNCCCc2ccc(OC)cc2)cc(N2CCCC2=O)c1,96% (active),4% (inactive),2% (inactive),99% (active),inactive,inactive,inactive,inactive
CC1(C)Cc2c(oc3ncn(CCn4cnc5oc6c(c5c4=N)CC(C)(C)SC6)c(=N)c23)CS1,93% (active),-11% (inactive),0% (inactive),98% (active),inactive,inactive,inactive,inactive
CCOC(=O)N1CCN(CCCCCNc2cc(C)nc(/N=C(\N)Nc3ccc(Cl)cc3)n2)CC1,0% (inactive),,-1% (inactive),101% (active),inactive,inactive,inactive,inactive
COc1cc(Cc2cnc(N)nc2N)cc(OCCCS(=O)(=O)O)c1OC,-6% (inactive),,1% (inactive),88% (active),inactive,inactive,inactive,inactive
COc1cccc(C2CCN(CCCCNC(=O)c3ccc(NC(=O)c4ccc(Cl)cc4)cc3)CC2)c1,40% (inactive),18% (inactive),-5% (inactive),99% (active),inactive,inactive,inactive,inactive
COc1cc(Cc2cnc(N)nc2N)cc(OCCCCCCC(=O)O)c1OC,2% (inactive),,-4% (inactive),90% (active),inactive,inactive,inactive,inactive
CC(C)NCc1ccc(-c2ccc(NC(=O)c3cccc(C#N)c3)cc2)cc1,77% (active),40% (inactive),-2% (inactive),99% (active),inactive,inactive,inactive,inactive
